Laboratory results reported in PubChem BioAssay (NCATS).
Several values for one entry are separate records, joined by “and”; a condition that tells them apart may be missing. Identical values can stand only once. Records with an inconclusive call do not appear. Values without a mark were called inactive. Calls follow the shape of the dose curve; as a rule, active = well fitted curve in the direction sought with a large enough effect in the signal ratio, with a control signal flat; inconclusive = small, poorly fitted or top-dose-only effect, or a change in a side signal; inactive = no such curve, though single readings can be large or run the other way; the % refers to the signal ratio.

These molecules were tested against Glucocorticoid receptor (Homo sapiens) (UniProt P04150) (assay: qHTS assay for small molecule agonists of glucocorticoid receptor signaling (AID 588532)). Conditions: HeLa MMTV-bla, beta-lactamase ratio, agonist, 18 h; stronger effect = higher value; percent of dexamethasone control, DMSO zero.
Excerpt: NIH Chemical Genomics Center [NCGC] U.S. Environmental Protection Agency [EPA] National Institutes of Environmental Health Sciences [NIEHS] National Toxicology Program [NTP] NCGC Assay Overview The Glucocorticoid receptor (GR), a nuclear receptor subfamily member and its natural ligands includes […] etc. The GR is a validated drug target for inflammation. GR ligands such as dexamethasone are clinically available as anti-inflammatory drugs. Glucocorticoids implicate role in carbohydrate, protein and lipid metabolisms and programmed cell death. They are also a component of many chemotherapy regimens for the treatment of leukemias, lymphomas, and myelomas because of their role in the induction of apoptosis.
NCGC Assay Protocol Summary Using a beta-lactamase reporter-gene under control of glucocorticoid response element (GRE), a cell-based assay [CellSensor MMTV-bla HeLa cell line assay developed by Invitrogen] was used to measure GR ligands signaling. CellSensor MMTV-bla HeLa cells were used with assay medium containing 1% charcoal/dextran treated FBS, 0.1 mM NEAA, 1 mM sodium pyruvate and 25mM HEPES. The assay was performed in clear bottom black Greiner 1536-well plates. Dexamethasone and Mifepristine were used in the screen as agonist and antagonist positive controls respectively. Library compounds were measured for their ability to stimulate the reporter gene activity. Compounds were screened in a titration series in 1536-well format. The fluorescence intensity (405 nm excitation, 460/530 nm emission) was measured using an EnVision plate reader. Data was normalized relative to Dexamethasone control (0.1 uM, 100%), and DMSO only wells (basal, 0%). Concentration-response titration points for each compound were fitted to the Hill equation yielding concentrations of half-maximal stimulation (EC50) and maximal response (efficacy) values. qHTS protocol for GR beta-lactamase assay in agonist mode [Step] [Parameter] [Value] [Description] 1. Reagent; 6 uL; 1500 cells/well 2. Incubation; 37 C for 3-5 hrs 3. Compounds; 23 nL; 0.59 nM to 92 uM 4. Controls (Dexamethasone); 23 nL, - One column with dose response, start 4.6uM, 1:3 dilutions in duplicates - Final concentrations of 0.1 uM and 2 nM in two columns 5. Incubation; 37 C for 18 hrs 6. Detection reagent; 1 uL of CCF4-dye 7. Incubation; RT for 2 hrs 8. Detection; Fluorescence; Envision plate reader

Chain of Glucocorticoid receptor (Homo sapiens) (P04150 whole entry, looked up): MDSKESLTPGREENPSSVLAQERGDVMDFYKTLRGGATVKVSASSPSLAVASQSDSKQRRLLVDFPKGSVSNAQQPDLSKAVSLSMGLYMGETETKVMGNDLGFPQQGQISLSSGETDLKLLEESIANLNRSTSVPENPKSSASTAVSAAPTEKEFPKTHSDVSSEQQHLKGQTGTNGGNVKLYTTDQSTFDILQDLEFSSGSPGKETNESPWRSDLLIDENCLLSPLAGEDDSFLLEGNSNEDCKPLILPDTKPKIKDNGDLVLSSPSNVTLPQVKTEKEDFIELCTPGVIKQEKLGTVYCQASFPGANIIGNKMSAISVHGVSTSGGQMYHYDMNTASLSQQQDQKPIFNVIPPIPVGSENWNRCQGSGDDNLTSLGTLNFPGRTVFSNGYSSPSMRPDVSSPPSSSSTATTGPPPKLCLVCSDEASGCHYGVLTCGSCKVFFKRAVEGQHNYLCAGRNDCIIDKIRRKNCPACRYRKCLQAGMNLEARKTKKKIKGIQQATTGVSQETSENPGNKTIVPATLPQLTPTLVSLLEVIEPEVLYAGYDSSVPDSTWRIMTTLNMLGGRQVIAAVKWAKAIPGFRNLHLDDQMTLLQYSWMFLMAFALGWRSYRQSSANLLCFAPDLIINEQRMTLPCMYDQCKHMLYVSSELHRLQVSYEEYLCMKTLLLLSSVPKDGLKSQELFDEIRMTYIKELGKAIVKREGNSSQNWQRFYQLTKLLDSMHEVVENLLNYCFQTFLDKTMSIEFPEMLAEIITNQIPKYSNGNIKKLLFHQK

Compound | activation
Clc1ccc(Cl)c(Cl)c1Cl | 16% and -12%
OC(CCl)CCl | 14.2%
CC(=O)Nc1ccc(C)cc1 | 8.72%
CCN(C(=O)N(CC)c1ccccc1)c1ccccc1 | -1.59%
CC(C)(O)C(=O)O | 5.7%
CC(C)(c1cc(Br)c(OCC(Br)CBr)c(Br)c1)c1cc(Br)c(OCC(Br)CBr)c(Br)c1 (stereo not given) | 11.6%
CCOCCO | -1.34%
O=[N+]([O-])c1ccccc1CCO | 3.95%
CC(=O)OC(C)C | 0.131%
COCCOC(=O)c1ccccc1C(=O)OCCOC | -0.475%
CSCCC=O | -3.21%
CCCCCCCCCCCCOCC1CO1 (stereo not given) | 7.49%
CN(C)c1cccc(O)c1 | -1.05%
CC(=O)c1nccs1 | -5.55%
NC(=O)/N=N/C(N)=O | 7.65%
O=C(O[C@@H](C(=O)O)[C@@H](OC(=O)c1ccccc1)C(=O)O)c1ccccc1 | -3.12%
NC(=S)NNC(N)=S | -4.1% and -4.08%
CC1(N)CCC(C(C)(C)N)CC1 (stereo not given) | 7.57%
Cc1ccc(C)o1 | -6.27%
CSc1ccc(C=O)cc1 | -2.41%

Compound | activation
Clc1cc(Cl)cc(Cl)c1 | 5.2%
O=C(Cl)c1cccc([N+](=O)[O-])c1 | 3.39%
O=[N+]([O-])c1cc(C(F)(F)F)ccc1Cl | -0.113%
O=C(O)c1ccc(C(=O)O)cc1 | 6.51% and -2.73%
C=C(C)C(=O)OCC(C)O (stereo not given) | -4.2%
COc1ccc(N=[N+]([O-])c2ccc(OC)cc2)cc1 | 9.01%
O=CNc1ccccc1 | -0.553%
CCC(C)O (stereo not given) | 0.0998%
CCCCC(=O)N(C)C | -1.2%
O=C(Cl)c1ccccc1[N+](=O)[O-] | -0.396%
Cc1cc([N+](=O)[O-])ccc1N | -2.44%
CCC(C)=O | -3.19%
CCOC(=O)C(C)C(C)=O (stereo not given) | -10.2%
CC1=C(/C=C/C(C)=C/C=C/C(C)=C\C=O)C(C)(C)CCC1 | 1.42%
C=CCOC(=O)COCCC(C)C | -3.64%
CNc1ccccc1 | 19.8%
O=[N+]([O-])c1cccc(C(F)(F)F)c1 | -5.05%
CCCC(Cl)CCCC(Cl)CCC(Cl)CCC(Cl)CCC(Cl)CCCC(Cl)CCC (stereo not given) | 3.07%
CCCCCCO | -1.01%
Cc1ccccc1C(=O)O | -5.56%
